For 14 molecules, composite z-score and z-score results are on record in PubChem BioAssay.

The source made the active and inactive calls. Unless noted, no rule for the calls is given here.

For test [1], the system named is XIP peptide (Xip251-270) binding. In words: XIP fragment 251-270 binding compounds – biochemical, small-molecule microarray, fluorescence 635/667 nm, 0.1 µg/mL protein, primary screen (AID 1182). The following applies: fluorescent protein binding, 635 nm, higher = more signal, called active from +8 up or from −8 down.
In test [2] the test system is XIP peptide (Xip251-270). Put plainly: compounds binding XIP fragment 251-270 – biochemical, small-molecule microarray, fluorescence 635/667 nm, 0.5 µg/mL protein, primary screen (AID 1183). The following applies: fluorescence 635 nm, higher = more signal.
Test [3] in a line: blood-stage malaria parasite viability loss – strain 3D7, DAPI fluorescence, 100 nL, primary screen (AID 1184).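 Also: parasites grown inside human red blood cells in medium with human serum.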 The conditions noted are these: P. falciparum 3D7 growth, 3 d, higher = more signal.
The target in test [4] is Homeobox protein Hox-A13 (Mus musculus) (UniProt Q62424). Put plainly: disruptors of Hoxa13 oligonucleotide interaction – biochemical, fluorescence polarization, labeled oligonucleotide, primary screen (AID 1185). The following applies: Hoxa13:DNA binding, 15 min, higher = more signal, called active from +8 up or from −8 down. For orientation: Polarisation of emitted light reports the rotation of a fluorescent probe.

A short description of test [5]: blockers of DNA damage checkpoint Chk1 activation – imaging, HeLa, hydroxyurea, phospho-Chk1 antibody, percent positive cells, primary screen (AID 1186). The following applies: hydroxyurea-induced phospho-Chk1 immunofluorescence imaging, higher = more signal.
Test [6] can be described thus: blockers of DNA damage checkpoint Chk1 activation – imaging, HeLa, hydroxyurea, phospho-Chk1 nuclear intensity, primary screen (AID 1187). The following applies: hydroxyurea-induced phospho-Chk1 immunofluorescence imaging, higher = more signal.

Homeobox protein Hox-A13 (Mus musculus), sequence (Q62424 whole entry, looked up): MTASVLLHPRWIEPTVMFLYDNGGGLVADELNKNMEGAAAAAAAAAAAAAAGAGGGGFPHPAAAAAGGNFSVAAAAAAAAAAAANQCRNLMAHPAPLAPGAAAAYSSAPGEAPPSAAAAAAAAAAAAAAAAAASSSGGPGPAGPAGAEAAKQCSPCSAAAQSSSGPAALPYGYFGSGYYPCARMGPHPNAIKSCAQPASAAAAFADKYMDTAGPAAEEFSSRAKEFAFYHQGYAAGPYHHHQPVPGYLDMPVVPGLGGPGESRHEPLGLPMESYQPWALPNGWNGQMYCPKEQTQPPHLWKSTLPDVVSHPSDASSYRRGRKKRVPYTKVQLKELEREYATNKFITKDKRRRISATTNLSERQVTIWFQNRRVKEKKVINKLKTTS

Consider `CCCCc1cn(C[C@H](Cc2ccccc2)NC(=O)N[C@H](CO)CCc2oc(C(C)=O)c(C(=O)OC)c2C(=O)OC)nn1`, for which the composite z-score is 0.703 (inactive) in test [1] and 0.512 in test [2]. Moreover, the z-score is -1.92 in test [3], -4.73 (inactive) in test [4], -0.185 (inactive) in test [5] and -0.228 (inactive) in test [6].
Regarding `CCCC=C(CCC)[C@@H](NC(=O)Oc1ccc(F)cc1)c1ccc(C(=O)OC)cc1`, the composite z-score was 0.814 (inactive) in test [1] and 0.302 in test [2]. Moreover, the z-score is -0.476 in test [3], -0.734 (inactive) in test [4], 0.239 (inactive) in test [5] and 0.34 (inactive) in test [6].
As for `[N-]=[N+]=Nc1ccccc1C[C@@]1(C(=O)NCCN2CCOCC2)N=C(c2ccc(OCCCO)cc2)O[C@@H]1c1ccccc1`, the composite z-score in test [1] is 0.58 (inactive); in test [2], 0.827. In addition, the z-score in test [3] is -2.33; in test [4] it was -4.23 (inactive); in test [5], -0.785 (inactive); in test [6], -1.11 (inactive).
Regarding `CN1C2C=C(CCCO)C(C3C(=O)N(C(N)=O)C(=O)C32)C1c1ccc(CN2CCCC2)cc1` (centres undefined), the composite z-score is 0.276 (inactive) in test [1] and 0.297 in test [2]. Further, the z-score is 0.446 in test [3], -5.26 (inactive) in test [4], 0.0965 (inactive) in test [5] and -0.0741 (inactive) in test [6].
On to `COC(=O)[C@@]1(Cc2ccc(F)cc2)[C@H]2c3cc(C(=O)N4CCCC4)n(Cc4ccc(C)o4)c3C[C@H]2CN1C(=O)c1ccccc1`, for which the composite z-score was 0.205 (inactive) in test [1] and 0.705 in test [2]. The z-score in test [3] was -1.14; in test [4] it was -4.22 (inactive); in test [5] it was -0.289 (inactive); in test [6] it was -0.163 (inactive).
For the molecule `CC1CC/C=C\[C@H]2OC34C=CCN(c5ccc(Cl)cc5)C(=O)[C@H]3N(CCO)C(=O)[C@]4(C)C2C(=O)O1` (some centres undefined), the figures for the composite z-score in test [1] and in test [2] were 1.21 (inactive) and 0.18, respectively. For the same molecule, the z-score in test [3] was -0.515; in test [4] it was -4.66 (inactive); in test [5], -0.0711 (inactive); in test [6], -0.271 (inactive).
On to `COc1ccc(C(=O)Nc2cccc(CN3C(=O)[C@]4(O[C@H](CCO)[C@@H]([Si](C)(C)c5ccc(OC)cc5)[C@@H]4C)c4ccccc43)c2)cc1`, for which the figures for the composite z-score in test [1] and in test [2] were -0.0488 (inactive) and 0.639, respectively. Besides, the z-score is -2.85 in test [3], -2.45 (inactive) in test [4], -0.204 (inactive) in test [5] and -0.881 (inactive) in test [6].
On to `COc1cc2c(cc1O)C(C1CC1)N(Cc1cc3c(cc1Br)OCO3)CC2` (centres undefined), for which the composite z-score in test [1] is 0.411 (inactive); in test [2], 0.479. Further, the z-score in test [3] is -2.44; in test [4], -5.54 (inactive); in test [5] it was -0.174 (inactive); in test [6] it was 0.285 (inactive).
As for `COc1ccc([Si](C)(C)[C@@H]2[C@@H](CC(=O)N3Cc4ccccc4C[C@H]3CO)O[C@]3(C(=O)N(C)c4c(Br)cc(C)cc43)[C@H]2C)cc1`, the composite z-score in test [1] is -0.223 (inactive); in test [2], 0.565. The z-score in test [3] is -2.35; in test [4], -4.06 (inactive); in test [5] it was -0.79 (inactive); in test [6], -0.12 (inactive).
For the molecule `C=C(COC)/C(=C/C[C@@H](OC(C)=O)c1ccc(CO)o1)c1cnc2ccccc2c1`, the composite z-score in test [1] was 1.12 (inactive); in test [2], 0.797. For the same molecule, the z-score in test [3] is -1.35; in test [4], -4.13 (inactive); in test [5], -0.154 (inactive); in test [6], -0.323 (inactive).
As to `C=CC[C@@]1(C(N)=O)N=C(c2ccc(OCCCO)cc2)O[C@@H]1c1ccccc1CN=[N+]=[N-]`, the results for the composite z-score in test [1] and in test [2] were 1.06 (inactive) and 0.843, respectively. Besides, the z-score in test [3] is -1.7; in test [4], -3.93 (inactive); in test [5] it was 0.586 (inactive); in test [6], 1.16 (inactive).
Consider `NC(=O)[C@@H]1[C@H]2C(=O)O[C@H](c3ccccc3)[C@H](c3ccccc3)N2[C@H](c2ccc(O)cc2)[C@@]12C(=O)Nc1ccc(C#CC3(O)CCCCCC3)cc12`, for which the figures for the composite z-score in test [1] and in test [2] were 0.734 (inactive) and 0.458, respectively. Further, the z-score in test [3] was 0.907; in test [4], -3.37 (inactive); in test [5], -0.0527 (inactive); in test [6], 0.0812 (inactive).
Consider `COCCOC(=O)N1C(=O)[C@@]2(c3ccccc31)[C@H](c1ccc(O)cc1)N1[C@H](c3ccccc3)[C@H](c3ccccc3)OC(=O)[C@H]1[C@@H]2C(=O)NC[C@H](O)c1ccccc1`, for which the composite z-score in test [1] is 2.15 (inactive); in test [2] it was 0.837. The z-score was -0.682 in test [3], -5.58 (inactive) in test [4], -0.229 (inactive) in test [5] and -0.211 (inactive) in test [6].
On to `CN(C)CCCNC(=O)[C@@]1(c2ccc([N+](=O)[O-])cc2)CC(=O)N(C2CCCCC2)[C@@H]1c1ccc(CO)cc1I`, for which the composite z-score in test [1] is -0.117 (inactive); in test [2], 0.248. Moreover, the z-score is -2.17 in test [3], 0.362 (inactive) in test [4], -0.227 (inactive) in test [5] and -0.413 (inactive) in test [6].
